Data on eleven substances can be found in ChEMBL document CHEMBL1201862, “PubChem BioAssay data set” (2004).

Among all 57,000 sequences or so, about 3,700 (6.5%) were called active. No stated cut-off is given here; in the data, active = GI50 up to about 1.1 µM and inactive = higher. The list is a sample of the results. Measured potencies and affinities stand elsewhere.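 Cells were grown in 96-well plates and exposed to each compound for 48 hours at five concentrations; endpoints were interpolated linearly between bracketing concentrations, or set to the highest concentration if not reached. Here, GI50 denotes the concentration required for 50% inhibition of growth.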

In this assay the test system is ACHN. Nature of the assay: NCI tumour cell line growth inhibition, 48 h.
In turn, CISPLATIN, CHEMBL11359 gave a GI50 of 1.22 µM.

In turn, “cis-Bis[[(trimethylsilyl)methyl]amino]tetrachloroplatinum(IV), CHEMBL2146191” had a GI50 of 6.25 µM.

In turn, “[Bis(aminomethyl)dimethylsilane]dichloroplatinum (II), CHEMBL2146201” displayed a GI50 of 12.6 µM.

The substance “[Bis(aminomethyl)tetramethylenesilane]dichloropaltinum(II), CHEMBL2146205” returned a GI50 of 12.3 µM.

As to “[Bis(aminomethyl)pentamethylenesilane]dichloropaltinum(II), CHEMBL2146202”, the GI50 came to 1.63 µM.

“mu-(1,7-nanodiamine-N,N')bis-(cis-aminedichloroplatimum (II)), CHEMBL2146215” registered a GI50 of 27.8 µM.

Turning to “[Bis(aminomethyl)ethylmethylsilane]tetrachloroplatinum(IV), CHEMBL2146192”, the GI50 was determined as 2.67 µM.

For “[Bis(aminomethyl)pentamethylenesilane]tetrachloropaltinum(IV), CHEMBL2146204”, the GI50 was determined as 1.79 µM.

Consider “[Bis(aminomethyl)tetramethylenesilane]tetrachloropaltinum(IV), CHEMBL2146189”, for which the GI50 stood at 3.69 µM.

With “[Bis(aminomethyl)dimethylsilane]tetrachloroplatinum(IV), CHEMBL2146190”, the GI50 worked out at 4.84 µM.

“[Bis(aminomethyl)diethylsilane]tetrachloroplatinum(IV), CHEMBL2146203” gave a GI50 of 2.99 µM.
